TDP1 cell CPT = growth inhibition of DT40 Tdp1-/-;hTDP1 cells with camptothecin (screen for TDP1 inhibitors) | chicken DT40 Tdp1-/-;hTDP1 cells + 20 nM CPT, ATP luminescence, 48 h | Potency, µM (doses to about 46.2 µM), for inactives: at the highest dose activity change, negative = growth inhibition, usual class: inhibitors | actives 12% (n = 420,000) | AID 686979; further: nearly all actives have a fitted effect of over 55% in size
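Cell growth measured by CellTiter-Glo luminescence after a minimum 48 h, 37 C compound exposure with 20 nM CPT in Tdp1-knockout DT40 cells stably expressing hTDP1, seeded 400/well; qHTS titration format.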
RORgamma inh = blocks mouse ROR gamma transcriptional activity; Potency, µM (highest dose often 53.6 µM), for the others: top-dose activity change, negative = inhibition, hits mostly inhibitors; P51450; Drosophila S2 Gal4-RORgamma UAS-luciferase reporter, 20 h; actives 5.4% (n = 310,000); further: nearly all actives have a fitted effect of over 60% in size
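Compounds are pin-transferred onto Drosophila Schneider cells expressing a copper-inducible Gal4–ROR gamma transactivation domain fusion. After 1 hr, copper sulfate is added to 700 uM final; luciferase is read 20 hr later.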
Gal4-VP16 FLuc = inhibits Gal4-VP16 luciferase reporter, ROR gamma counter-screen | Potency, µM (titrated, usually from 53.6 µM), inactives show at the top dose activity, negative = inhibition, usual class: inhibitors | AID 2546 | actives 3.5% (n = 310,000) | Drosophila S2 Gal4-VP16 UAS-luciferase, luminescence, 20 h;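 further: Gal4-VP16 expression switched on by copper sulfate through the metallothionein promoter; nearly all actives have a fitted effect of over 50% in size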
TDP1 block = inhibitors of human tyrosyl-DNA phosphodiesterase TDP1; Potency, µM (series often up to 130 µM), for the others: at the top dose activity change, negative = inhibition, most hits filed as inhibitors; Q9NUW8; recombinant TDP1, AlphaScreen DNA substrate cleavage; actives 0.28% (n = 350,000); further: nearly all actives have a fitted effect of over 40% in size
Target sequence (Q9NUW8 whole entry, looked up): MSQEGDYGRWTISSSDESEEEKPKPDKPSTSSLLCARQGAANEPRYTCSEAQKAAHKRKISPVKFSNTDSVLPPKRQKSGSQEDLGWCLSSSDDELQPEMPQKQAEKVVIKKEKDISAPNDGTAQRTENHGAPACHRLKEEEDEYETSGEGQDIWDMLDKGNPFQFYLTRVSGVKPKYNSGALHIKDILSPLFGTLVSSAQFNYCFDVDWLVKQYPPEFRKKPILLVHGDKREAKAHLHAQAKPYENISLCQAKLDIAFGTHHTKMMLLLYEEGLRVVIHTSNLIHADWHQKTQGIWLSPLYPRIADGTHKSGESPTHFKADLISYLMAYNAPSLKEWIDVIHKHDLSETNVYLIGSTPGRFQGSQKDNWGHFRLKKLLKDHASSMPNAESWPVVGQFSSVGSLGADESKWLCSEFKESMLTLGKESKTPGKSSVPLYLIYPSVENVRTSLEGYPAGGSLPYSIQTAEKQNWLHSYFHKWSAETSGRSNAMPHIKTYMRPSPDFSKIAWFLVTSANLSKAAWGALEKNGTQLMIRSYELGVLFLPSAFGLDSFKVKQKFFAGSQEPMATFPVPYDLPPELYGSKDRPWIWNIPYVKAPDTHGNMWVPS
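Here, a 5' biotin and 3' phosphotyrosine-FITC DNA oligonucleotide reports Tdp1 activity: intact substrate bridges AlphaScreen beads, while cleavage leaves a 3' phosphate and drops signal. All incubations at room temperature.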
DT40 TDP1 no CPT = qHTS for Inhibitors of human tyrosyl-DNA phosphodiesterase 1 (TDP1): qHTS in cells in absence of CPT; actives 15% (n = 420,000); Potency, µM (titrated, usually from 46.2 µM), for the others: top-dose activity change, negative = growth inhibition, usual class: inhibitors; DT40 Tdp1-/- hTDP1 cells, no CPT, ATP luminescence, 48 h; further: nearly all actives have a fitted effect of over 55% in size
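Growth kinetics read by CellTiter-Glo luminescence after ≥48 hr at 37 °C. Cells: DT40 Tdp1-/- stably carrying human TDP1, 400 per well, compound exposure in the absence of CPT (DMSO vehicle).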
* hit, by the source's call; ? = inconclusive; . = no result shown; [ ] = dose if it differs, or a comment. Shown are actives, neighbours in structure and some others; about 19% of the full set was active somewhere. The call rests on the fitted dose curve; in most records, active means well fitted curve in the direction sought with a large enough effect; inconclusive means small, poorly fitted or top-dose-only effect, or another doubt; inactive means no such curve, though single readings can be large; an effect the other way counts as inactive or inconclusive. On the % scale 0 is the no-effect control and ±100 the full control effect; potency means the concentration at half of the fitted maximal effect.

SMILES	TDP1 cell CPT	RORgamma inh	Gal4-VP16 FLuc	TDP1 block	DT40 TDP1 no CPT
COc1ccc(S(=O)(=O)Cc2ccc(C(=O)NCc3ccc(C)cc3)o2)cc1	-13%	9%	-11%	4%	23µM*
O=C(OCCOc1cccc(Cl)c1)c1cc(S(=O)(=O)N2CCCCC2)ccc1N1CCOCC1	15µM*	.	.	.	8.2µM*
CC(=O)N1N=C(c2ccc(Cl)cc2)CC1c1ccco1 (stereo not given)	16µM*	0%	24%	.	?
CCOC(=O)c1cc(-c2ccccc2)sc1NC(=O)CN1C(=O)NC(CC)(c2ccc(F)cc2)C1=O (stereo not given)	?	-24%	1%	4%	?
CS(=O)(=O)c1cnc2c(-c3ccsc3)cnn2c1N	3%	?	-15%	0%	0%
COc1ccc(/C=C/c2cccc[n+]2C)c(O)c1	?	-14%	-9%	.	18µM*
CCOc1ccccc1N(CC(=O)Nc1ccc(OC)c(OC)c1)S(=O)(=O)c1ccccc1	?	?	-1%	3%	?
CC(=O)NC1=NC(=O)/C(=C/c2cn(C(C)=O)nc2-c2ccccc2)S1	?	13%	12%	.	?
CCOC(=O)c1c(C)oc2nc(C)nc(N3CCN(c4ccc(C(C)=O)cc4)CC3)c12	5.8µM*	.	.	6%	2.9µM*
S=c1nc(-c2ccccc2)[nH]c2ccccc12	?	0.79µM*	7.1µM*	-6%	-25%
O=C(Cn1c2ccccc2c2nc3n(c(=O)c21)CCCS3)Nc1ccccc1	13µM*	29%	-9%	5%	?
COc1cc2c(cc1OC)C(c1cccs1)N(C(=O)c1ccncc1)CC2 (stereo not given)	13µM*	-29%	-2%	6%	?
O=S(=O)(Nc1ccc(NS(=O)(=O)c2ccccc2)cc1)c1ccccc1	-15%	.	.	.	?
Cc1oc(-c2cccs2)nc1CNC[C@H]1O[C@@H](n2cnc(C(N)=O)n2)[C@H](O)[C@@H]1O	-5%	.	.	.	-4%
O=c1c2c([N+](=O)[O-])cc([N+](=O)[O-])cc2sn1Cc1ccccc1	5.2µM*	7.1µM*	4.5µM*	.	5.2µM*
CC(=NNC(=S)Nc1ccccc1Cl)c1ccccn1	0.013µM*	.	.	.	0.15µM*
CCC(=O)CCC(=O)c1ccc2ccccc2c1	-28%	-42%	4%	1%	-3%
O=C(CCCc1ccccc1)c1ccc2c(c1)OCCO2	-17%	1.1µM*	2.2µM*	?	-20%
O=c1c(-c2ccccc2)c(O)c2cccc3c2n1CCC3	-3%	3%	2%	4%	-8%
N#Cc1ccc(CN2CCN(c3ccc(S(=O)(=O)N4CCCC4)cn3)CC2)cc1	-30%	.	.	1%	-10%
C=CCN1C(=O)/C(=C2\SC(N3CCOCC3)=NC2=O)c2cc(Br)ccc21	23µM*	-26%	-11%	6%	?
COc1cc(C(=O)Nc2ccc(S(=O)(=O)N(C)c3ccccc3)cc2)cc(OC)c1OC	16µM*	?	10%	5%	?
COc1ccc(-n2ccn3c(CC(C)(C)CC(=O)O)nnc3c2=O)cc1	-13%	.	.	-1%	-6%
COc1cccc(C(=O)NCc2ccccc2OC)c1	3%	15%	-12%	0%	-18%
COc1ccc(S(=O)(=O)NCc2ccc(C(=O)N3CCc4ccccc4C3)cc2)cc1	23µM*	42%	0%	2%	23µM*
SMILES	TDP1 cell CPT	RORgamma inh	Gal4-VP16 FLuc	TDP1 block	DT40 TDP1 no CPT
CC1(C)CC(=O)c2cnn(-c3nc4ccccc4[nH]3)c2C1	?	8.9µM*	?	7%	?
Cc1n[nH]c(=S)n1Cc1ccccc1	0%	-40%	9%	.	21%
CCC(=O)c1ccc(OCC(=O)OC(C)C(=O)Nc2c(C)n(C)n(-c3ccccc3)c2=O)cc1 (stereo not given)	-3%	.	.	.	-31%
Cc1ccc(S(=O)(=O)N(C)C)cc1NC(=O)C(C)NC(C)c1cccs1 (stereo not given)	?	38%	2%	5%	-24%
Cc1ccc(C2=NN(C(=O)CCCC(=O)O)C(c3ccco3)C2)cc1 (stereo not given)	15%	22%	3%	6%	2%
C(=N\NC(=Nc1ccccc1)c1ccccn1)/c1ccccn1	10µM*	3.2µM*	3.2µM*	0%	10µM*
COc1ccccc1N1C(N)=NC(N)=NC1(C)C	-10%	8%	-12%	5%	?
COC(=O)c1sc(NC(=S)NC(=O)c2ccc(F)cc2)nc1C	.	0%	-5%[10 µM]	0%	.
O=C(NCc1cccnc1)c1ccccc1NS(=O)(=O)c1ccc(F)cc1F	-17%	42%	-9%	6%	1%
C=C(C)Cn1c(CCCNC(=O)CCC)nc2ccccc21	13µM*	-1%[0.365 µM]	.	3%	15µM*
O=C(COC(=O)c1cc(Cl)nc(Cl)c1)NCCc1ccc(F)cc1	-17%	.	.	0%	-21%
Cc1ccc(OCc2ccc(C(=O)Nc3nc4ccccc4n3C)o2)c([N+](=O)[O-])c1	-11%	5.6µM*	3.2µM*	2%	?
COCc1ccc(CN2Cc3ccccc3OC(c3ccccc3OC)C2)o1 (stereo not given)	-11%[9.04 µM]	.	.	.	-9%
COCCCN=Cc1c(-c2ccccc2)[nH]n(-c2nc3ccccc3s2)c1=O	26µM*	8.9µM*	?	.	?
CCOc1ccccc1N(CC)C(=O)Cn1ncc2c1-c1ccccc1OC2	21µM*	.	.	5%	16µM*
CC(=O)Nc1cccc(-c2ccnc3c2CC(C)(C(=O)Nc2cccc(NS(C)(=O)=O)c2)O3)c1 (stereo not given)	-7%	.	.	.	-28%
O=C(Nc1nnc(-c2ccco2)o1)c1ccc(N2C(=O)CCC2=O)cc1	3%	11µM*	?	0%	-3%
CCN1C(=O)[C@H]2[C@@H](c3ccc(-c4ccccc4)cc3)N3CCCC[C@@]3(C(=O)OC)[C@H]2C1=O	?	.	.	0%	18µM*
Cc1nc(CCN2C(=O)c3ccccc3C2=O)n[nH]1	?	17%	13%	2%	23µM*
CCOc1ccccc1NC(=O)c1cc(CC(C)C)oc1C	23µM*	?	19%	3%	23µM*
CN1C(=O)[C@H]2[C@@H](c3ccc(C(F)(F)F)cc3)N[C@]3(CCCN(Cc4ccc(F)cc4)C3=O)[C@H]2C1=O	9.2µM*	.	.	.	7.3µM*
O=C(NC12CC3CC(CC(C3)C1)C2)c1ccc(Br)o1	-8%	?	10%	.	?

Assay outcomes from PubChem BioAssay.
